From PubChem BioAssay
Only some compounds are listed: those with a hit (about 4.2% of all), similar ones and a draw of the others.
TIM10 inh – TIM10 yeast growth inhibition | S. cerevisiae TIM10 strain growth, BacTiter-Glo luminescence, 24 h | inhibition, % at 10 µM | 330,000 compounds, 1.4% hits | AID 463195;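 active = inhibition of 40% or more at the single tested concentration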;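 also: wild-type TIM10 isogenic control strain grown at permissive 25 °C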
tim10-1 inh – inhibits growth of tim10-1 mutant yeast | S. cerevisiae tim10-1 ts strain growth, BacTiter-Glo, 24 h | inhibition, % at 20 µM | 330,000 compounds, 2.2% hits;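 active = inhibition of at least 40%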;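 also: mutant grown at 25 °C; 0% = DMSO wells with yeast and 100% = wells holding no yeast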
NALP1 inh – inhibitors of NALP1 inflammasome in yeast; inhibition, % at 10 µM; S. cerevisiae NALP1/ASC/caspase-1 growth, X-gal OD620, 72 h; 280,000 compounds, 0.61% hits; in the data active = inhibition mostly above about 24%, no sharp cut-off; inactive = mostly below about 32%
NLRP3 yeast inh – blocks the NALP3 inflammasome reconstituted in yeast | Yeast reconstituted NLRP3/ASC/caspase-1, beta-gal luminescence, 24 h | inhibition, % at 10 µM | 330,000 compounds, 0.39% hits | AID 2825;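 active = inhibition of 50% or more; inactive = inhibition below 50%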;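 also: plate controls were induced DMSO wells for no effect and uninduced yeast grown without galactose for full effect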
tim23-1 inh – tim23-1 yeast growth inhibition; S. cerevisiae tim23-1 growth, BacTiter-Glo luminescence, 24 h; AID 463212; inhibition, % at 20 µM; 330,000 compounds, 1.3% hits;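 active = growth inhibition of the mutant yeast at or above 50%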;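 also: temperature-sensitive mutant grown at 25 °C; plate controls were DMSO-treated mutant yeast for no effect and medium wells lacking yeast for full effect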
V-ATPase pH – alters yeast V-ATPase proton transport. 350,000 compounds, 0.37% hits. response, % at 10 µM. S. cerevisiae, pHLuorin cytosolic pH fluorescence; in the data active = response mostly above about 7.3%, no sharp cut-off; inactive = mostly below about 5.4%; also: actives read high
tim23-1 confirm – tim23-1 yeast growth inhibition, confirmed. 4,400 compounds, 83% hits. inhibition, % at 20 µM. S. cerevisiae tim23-1 growth, BacTiter-Glo luminescence, 24 h. AID 463218. shares compounds with tim23-1 inh;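 active = inhibition above about 39% in either of two replicate wells at 20 µM, limit read from the data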;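 also: temperature-sensitive tim23-1 mutant grown at 25 °C; 0% = DMSO wells with yeast and 100% = medium wells without yeast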
The depositor's hits bear a star; x = no result shown.

SMILES	TIM10 inh	tim10-1 inh	NALP1 inh	NLRP3 yeast inh	tim23-1 inh	V-ATPase pH	tim23-1 confirm
Cc1ccc2c(c1)C(=O)C(=O)N2Cc1ccccc1	12	17	x	15	73*	0	62*
Cc1ccccc1C(=O)Oc1ccc(Sc2ccc(O)cc2)cc1	26	22	13	21	57*	x	-14
COc1cc2ccccc2cc1C(=O)Nc1ccc(C)cc1	0	-4	15	41	59*	1	64*
COc1ccc(-c2c(C#CC(C)(C)O)c3ccccc3n2C)cc1	9	23	x	10	25	1	x
CCOC(=O)C1=C(C2=CCCCC2)c2ccc(OC)cc2N(S(=O)(=O)C(F)(F)F)C1C(=O)OCC (configuration not stated)	25	36	x	x	53*	0	40*
O=C(COC(=O)CCc1nc2ccccc2n1-c1ccccc1)Nc1cccc(Cl)c1	13	22	27	5	13	0	x
CCCc1nc(C(C)(C)O)c(C(=O)O)n1Cc1ccc(-c2ccccc2-c2nn[nH]n2)cc1	4	-14	5	4	-5	x	x
O=S(=O)(c1cccc(-c2nnco2)c1)N1CCOCC1	2	18	13	3	11	-2	x
O=C(NC(=S)NCc1ccco1)c1cccc(Cl)c1	4	17	5	4	57*	1	47*
COc1ccccc1C(=O)Oc1ccc2ccc(=O)oc2c1	36	18	9	11	69*	-5	52*
O=C(COC(=O)c1cc(Cl)ccc1O)NCC1CCCO1 (configuration not stated)	2	8	x	5	13	4	x
Cc1cc(C)c2nc3c(c(C(=O)O)c2c1)CCC3	13	4	-21	1	-9	1	x
O=C(Nc1ccc(Nc2ccccc2)cc1)c1ccccc1	6	-38	x	47	56*	-3	60*
Cc1ccc(C(C)C)c2c1C(c1ccc3c(c1)OCO3)CC(=O)O2 (configuration not stated)	10	28	x	x	60*	0	39*
O=C(c1ccccc1)C(CCc1ccccn1)CCc1ccccn1	x	x	x	x	x	-4	x
CS(=O)(=O)c1sc2nc(-c3cccs3)cc(-c3ccccc3)c2c1N	34	18	1	1	7	-3	x
COc1ccc(-c2c(NC(=O)c3ccco3)oc3c(C)cccc3c2=O)cc1	26	34	27	13	51*	-1	43*
COc1cc(OC)cc(C(=O)Nc2ccc(Nc3ccccc3)cc2)c1	23	-10	18	28	72*	-2	59*
Cc1cccc(C2=NN(c3ccccc3)[C@H](CO)[C@H]2c2ccc(Cl)cc2)c1	4	20	x	x	51*	6	38
CC1CCN(C(C(=O)Nc2ccc3c(c2)OCO3)c2ccccc2)CC1 (configuration not stated)	-2	11	0	22	26	1	x
Cc1ccc(S(=O)(=O)N2CCOCC2)cc1C(=O)Nc1nc(-c2cccnc2)cs1	7	5	11	-4	1	-7	x
CCN(CC)c1ccc(C(=O)N/N=C/c2ccccc2OC(F)F)cc1	22	27	1	27	56*	-2	66*
CN1C(=O)/C(=C\c2ccco2)N=C1c1ccc(Cl)cc1Cl	30	20	x	0	71*	-1	44*
O=C(Nc1nc(-c2ccccn2)cs1)c1ccco1	3	13	9	-4	-29	2	x
O=C(C=Cc1cccc(O)c1)c1ccccc1O	x	x	x	x	x	3	x
SMILES	TIM10 inh	tim10-1 inh	NALP1 inh	NLRP3 yeast inh	tim23-1 inh	V-ATPase pH	tim23-1 confirm
CCC(=O)c1ccc(OCC(=O)N2CCN(c3ncccn3)CC2)cc1	15	7	x	23	16	3	x
O=S(=O)(NCc1csc(-c2ccccc2)n1)c1ccc(Cl)s1	19	31	-41	16	53*	2	45*
Cc1ccc(C(=O)N/C(=C\c2ccccc2F)c2nc(=S)[nH][nH]2)cc1	21	22	3	18	21	0	x
O=C(NC(=S)Nc1cccc(Cl)c1N1CCCCC1)c1cccs1	38	32	-3	19	53*	12	-131
O=C(Nc1ccc(Br)c(Cl)c1)c1ccco1	36	28	-2	12	62*	0	72*
O=C1c2ccccc2C(=O)c2c1ccc1c(=O)n(-c3ccccc3)[nH]c21	15	23	32	20	4	-9	x
Oc1ccc2ccccc2c1C=Nc1ccccc1Br	26	21	1	8	53*	1	51*
Cc1cc(SCC(=O)Nc2cccnc2Cl)nc2ccccc12	-2	-6	4	-8	15	3	x
CCC1CCc2sc(C(=O)N(C)CC(=O)Nc3ccc(OC)cc3)cc2C1 (configuration not stated)	0	33	x	38	51*	-1	45*
CCCCCOc1ccc(C(=O)NCC2(c3ccccc3)CCOCC2)cc1	27	37	16	27	51*	-1	46*
CCOc1ccc(/C=C/C(=O)c2c(O)c3ccccc3oc2=O)cc1	13	5	-2	26	76*	0	32
Clc1ccc(CN(Cc2ccccc2)C(c2cccs2)c2nnnn2C2CCCC2)cc1 (configuration not stated)	5	17	-1	10	5	-3	x
NC(=O)CSc1nnc(-c2ccoc2)o1	-1	3	20	3	14	-4	x
CCOC(=O)c1cnc(-n2nc(C)cc2C)nc1NC1CCCCC1	-6	-33	2	28	54*	-1	43*
CC(=O)Oc1ccc(N2C(=O)c3cccc4c([N+](=O)[O-])ccc(c34)C2=O)cc1	39	29	13	15	67*	-29	57*
O=C(COC(=O)/C=C/c1cccc(C(F)(F)F)c1)NCc1ccccc1	-6	8	32	12	4	-1	x
COCCNC(=S)N/N=C(\C)c1ccc2cc(OC)ccc2c1	32	35	16	14	49	3	x
COc1cccc(C(=O)OCC(=O)c2ccc(Br)s2)c1	-14	18	-6	26	20	5	x
NC(=S)NNc1cccc(Cl)c1	13	21	-2	20	60*	7	61*
COc1cc(/C=C/C(=O)c2ccc(C)cc2)ccc1OCC#N	33	28	x	25	45	-2	x
O=S(=O)(Nc1ccc(-c2csc(-c3ccccc3)n2)cc1)c1ccccc1	25	22	34	-5	50*	-1	39
COc1ccc(NC(=O)c2nnn(CC(=O)Nc3ccccc3OC)c2N)c(OC)c1	-10	7	7	-6	5	1	x
CCC1CCCCN1S(=O)(=O)c1ccc(C(=O)Nc2nnc(C3CC3)o2)cc1 (configuration not stated)	28	40	13	-5	29	5	x
